D2 PAM-1: potentiates the human D2 dopamine receptor allosterically; P14416; DiscoveRx D2 beta-arrestin cells, luminescence, 90 min; 100% = 57 uM dopamine signal; potentiation, % (concentration not given with the values); 360,000 compounds, 0.23% hits; in the data active means potentiation above about 50%
Target sequence (P14416 whole entry, looked up): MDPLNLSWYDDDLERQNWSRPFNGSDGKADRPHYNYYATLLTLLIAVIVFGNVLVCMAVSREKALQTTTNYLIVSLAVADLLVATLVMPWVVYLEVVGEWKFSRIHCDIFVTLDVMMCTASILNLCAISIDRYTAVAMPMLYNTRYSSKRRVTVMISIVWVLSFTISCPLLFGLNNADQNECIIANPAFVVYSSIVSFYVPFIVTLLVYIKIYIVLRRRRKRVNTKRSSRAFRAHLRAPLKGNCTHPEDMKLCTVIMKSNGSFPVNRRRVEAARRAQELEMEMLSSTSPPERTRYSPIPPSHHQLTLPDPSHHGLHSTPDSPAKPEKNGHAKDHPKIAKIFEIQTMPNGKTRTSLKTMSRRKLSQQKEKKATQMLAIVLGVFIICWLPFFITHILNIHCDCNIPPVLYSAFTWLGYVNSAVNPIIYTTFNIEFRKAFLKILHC
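D2 cells co-treated with compound plus 50 nM dopamine (EC20) for 90 min at 37 deg C to detect potentiation. Beta-arrestin recruitment was read as enzyme-fragment luminescence after 1 h at ambient temperature. Full response was set by 57 uM dopamine.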
D2 antag: antagonists of human D2 dopamine receptor. P14416. HEK293 TREx D2 cells, calcium flux, dopamine EC80. inhibition, % at 10 µM. 340,000 compounds, 2% hits. AID 485344; in the data active means inhibition above about 30%; inactive means below that, where a call was filed; further: 0% is about no effect
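Tetracycline-induced HEK293 TREx cells expressing D2 receptor forced-coupled to calcium signalling, loaded with no-wash calcium dye. Compounds added and calcium flux read 180 s, then dopamine added at EC80 and read a further 180 s.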
D2 ag-1: human D2 receptor agonism in beta-arrestin assay. DiscoveRx PathHunter D2 beta-arrestin, luminescence, 90 min; 100% = 57 uM dopamine signal. activation, % (concentration not given with the values). 360,000 compounds, 0.084% hits. AID 624465; in the data active means activation above about 40%
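DiscoveRx PathHunter D2 beta-arrestin cells (2,100/well) attached overnight, then compound-stimulated 90 min at 37 C in HBSS/10 mM HEPES/0.1% Tween-20 buffer; beta-galactosidase complementation read by luminescence after 1 h at ambient temperature. Dopamine 57 uM final (EC100) as control.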
D2 ag-2: activates the human D2 dopamine receptor | AID 485358 | activation, % at 2 µM | P14416 | 340,000 compounds, 0.53% hits | HEK293 T-REx D2 cells, calcium flux agonist mode;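 active means activation over 3 SD above normal in the single-dose calcium agonist read, cut at about 30% in these data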; further: 0% is about no effect
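Agonism scored from kinetic calcium signal (1 read/sec, 180 s) following compound pin transfer, after a 10 s baseline. Cells: HEK293 Trex line expressing inducible D2 receptor coupled to calcium, dye-loaded after overnight culture at 30 C.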
D2 PAM-2: positively modulates the human D2 dopamine receptor allosterically; potentiation, % at 10 µM; P14416; 340,000 compounds, 0.34% hits; HEK293 T-REx D2, calcium flux, EC20 dopamine potentiation;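 active means potentiation over 3 SD above the plate norm, cut at about 30% in these data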; further: 0% is about no effect
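Using a no-wash calcium dye in inducible, force-coupled HEK293 Trex cells expressing D2, we tracked fluorescence each second for 180 s after compound, then for 180 s after EC20 dopamine to detect augmented signalling.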
Numbers without * were called inactive; u = inconclusive; x = not tested or not shown. Only some compounds are listed: those with a hit (about 2.4% of all), similar ones and a draw of the others.

SMILES	D2 PAM-1	D2 antag	D2 ag-1	D2 ag-2	D2 PAM-2
CC(=O)N(c1ccccc1)c1nc(C)cc(C)c1C#N	-21.6	35.3*	-3.5	1.4	-3.9
COC(=O)c1ccc(OCC(O)CN2C(=O)c3ccccc3C2=O)cc1 (configuration not stated)	-1.8	-3.9	0.8	37.8*	-17.4
Cc1cc(C)c2c(CC(=O)Nc3ccc(S(=O)(=O)N4CCCCC4)cc3)coc2c1	x	x	x	1.0	4.6
COc1ccc(S(=O)(=O)N2CCCCCC2)cc1C(=O)N(C)Cc1c(F)cccc1Cl	0.5	-15.8	0.7	0.5	16.7
COc1ccc(C(=S)N2CCCC2)cc1	-7.2	-27.4	-0.1	-0.2	42.8*
Cc1ccc(C)c(N2CCN(C(=O)Cn3cnc4sc(C)c(S(=O)(=O)N5CCN(c6ncccn6)CC5)c4c3=O)CC2)c1	x	x	x	-0.8	4.7
OCCNCCOc1ccccc1-c1ccccc1	-23.6	66.4*	2.3	3.3	-10.0
COc1ccc(CCC(C)NC2C3CC4CC(C3)CC2C4)cc1 (configuration not stated)	-15.4	40.0*	-1.2	0.8	-18.2
Cc1ccccc1N1CCN(CCC(=O)Nc2ccc(F)cc2)CC1	-73.9	78.1*	1.5	0.6	-20.2
Cc1cccc(C)c1OCC(=O)NNC(=O)CCNC(=O)c1ccc(Br)cc1	63.9*	-3.2	-5.0	-0.3	0.3
CCCCNC(=O)CC(NS(=O)(=O)c1ccc(C)cc1)c1ccco1 (configuration not stated)	1.3	-8.0	-4.2	0.6	-0.7
CCN1CCN(C(=O)Cn2ncc3c4ccccc4n(Cc4c(C)cc(C)cc4C)c3c2=O)CC1	x	x	x	-0.8	0.5
COc1ccc(/C(N)=N/OC(=O)c2cccc([N+](=O)[O-])c2)cc1	24.9	13.0	7.9	-0.6	-3.6
O=C(Nc1ccn(CCCN2CCN(c3ncccn3)CC2)c(=O)n1)OCc1ccccc1	x	x	5.8	x	x
COc1ccc(S(=O)(=O)Nc2cccc(N(C)S(C)(=O)=O)c2)cc1Br	14.7	-6.8	-1.3	0.9	-4.2
CC(=O)Nc1cccc(NC(=O)CSc2nnc(Cc3cccn3C)n2-c2ccc(F)cc2)c1	-18.6	48.8*	-2.8	-2.8	-2.3
COc1cccc(C(=O)NCC(=O)N2CCN(c3ccc(C(F)(F)F)cn3)CC2)c1	-1.6	1.7	-2.4	-0.2	1.1
Cc1cc(Br)ccc1NC(=O)CNC(=O)COc1ccccc1C	-13.2	31.9*	-5.1	0.1	-13.7
COC(=O)CC(NC(=O)c1ccco1)c1cccc2ccccc12 (configuration not stated)	-9.8	8.5	-0.6	0.0	10.1
O=C(COc1ccccc1F)Nc1ccc2nc(SCc3ccccc3)sc2c1	x	x	x	4.2	-17.1
CCCCn1c(N)c(N(CC(C)C)C(=O)c2cccc(OCc3ccccc3)c2)c(=O)[nH]c1=O	1.7	-30.2	-0.7	-0.3	30.2*
COc1ccc(OC)c(NC(=O)C2(C)CCN2Cc2ccccc2OC(F)F)c1 (configuration not stated)	17.6	x	108.2*	x	x
c1ccc2c(c1)nc1n2CC2CON(C3CCCCC3)C12 (configuration not stated)	-13.0	37.0*	-2.5	0.1	-4.3
CCN1CCN(C(=O)Nc2cccc(C(F)(F)F)c2)CC1	-6.8	-3.6	1.2	0.3	-5.9
CCN(C(=O)c1nn(-c2ccc(OC)cc2)c(=O)c2c1c1ccccc1n2C)c1ccc(OC)cc1	-7.8	19.7	2.7	-0.4	-17.0
SMILES	D2 PAM-1	D2 antag	D2 ag-1	D2 ag-2	D2 PAM-2
COc1ccc2c(c1)CCN1C2CCN2C(=O)CCC21 (configuration not stated)	-0.4	17.1	-2.6	1.7	-7.0
C/C(=C\c1ccccc1)CN1CCN(c2ccccc2)CC1	1.4	-5.8	u	-0.4	-5.6
COc1ccc(CN2CCC(n3nccc3NC(=O)C3CC3)CC2)c(Cl)c1OC	-16.6	-3.6	0.5	-0.8	-2.6
CCN(CC(=O)NC)S(=O)(=O)c1ccc(Br)cc1	-5.1	-0.8	-3.3	0.3	33.8*
CCc1ccccc1Nc1cc(C(=O)NCCCN(C)C2CCCCC2)c2ccccc2n1	x	x	x	1.0	-19.7
CCCCCCc1c(C)c2c(cc(C)c3c(C)coc32)oc1=O	x	x	x	0.1	-6.1
CCCCCNC(=O)C1CC=CCC1C(=O)O (configuration not stated)	5.6	36.1*	1.2	0.9	5.9
CCOc1ccc(NC(=O)c2oc3ccccc3c2NC(=O)C2CCCCC2)cc1	x	x	x	0.2	-0.5
CC1CCN(CCCCOc2ccccc2[N+](=O)[O-])CC1	-27.8	79.8*	0.4	0.6	-25.6
CCN1CCN(c2ccc(S(=O)(=O)N3CCCCC3)cc2NC(=O)c2ccc([N+](=O)[O-])s2)CC1	74.5*	9.6	u	1.2	1.3
CC1=C(C(N)=O)C(c2cccnc2)n2nc(SCc3ccccc3Cl)nc2N1 (configuration not stated)	0.7	34.6*	-0.4	-1.7	-0.2
O=C(CCNC(=O)c1ccc([N+](=O)[O-])cc1)NC1CCCc2ccccc21 (configuration not stated)	4.5	32.3*	0.0	-0.1	-21.5
CCOC(=O)c1c(C)[nH]c(C(=O)Cn2c(=O)oc3ccccc32)c1C	-27.3	6.4	-0.6	0.0	-10.1
Cc1ccc(NC(=O)C(C)Sc2nc(-c3ccccc3)cc(=O)[nH]2)cc1 (configuration not stated)	-7.5	36.5*	-2.7	-0.6	-0.8
COc1ccc(/C=C/C(=O)Nc2cc(C(F)(F)F)ccc2Cl)cc1	-25.8	32.0*	4.3	0.5	-20.5
Cc1cc2nc(/C(C#N)=C/c3ccncc3)[nH]c2cc1C	-11.8	36.2*	2.4	2.0	-8.7
CCOc1ccc(S(=O)(=O)/N=C(/Nc2ccc(C)c(S(=O)(=O)N3CCOCC3)c2)c2ccccc2)cc1	-9.9	x	-4.1	x	x
Cc1nc2ccc(NC(=O)c3ccc(Cl)c([N+](=O)[O-])c3)cc2s1	3.5	-14.7	-2.5	0.3	7.3
COc1ccccc1N1CCN(CCC(=O)Nc2cccc(F)c2)CC1	-41.6	x	2.2	20.7	-31.7
NC(=O)c1ccccc1N/C=C/C(=O)c1cccs1	-4.3	-11.7	-6.6	0.0	30.8*
O=C(Nc1ccccc1)c1cc(-n2cnnc2)ccc1Cl	-4.9	x	-0.2	x	x
CCOc1cc(-c2noc(N)c2C#N)cc(OCC)c1OCC	130.3*	0.9	40.8*	0.9	27.2
CCOC(=O)C1CCCN(Cc2cccc(Oc3ccccc3)c2)C1 (configuration not stated)	-34.7	39.5*	0.7	-1.7	-13.8
Cc1nc(-c2cc(C#N)c(=O)[nH]c2C)cs1	-0.4	7.8	0.2	0.6	-0.5
COCCn1c(CNC(=O)c2cccc(C)c2)nc2cccnc21	x	x	x	0.5	-3.6
N/C(=N\OC(=O)c1ccc(F)cc1)c1ccccc1	72.1*	5.4	u	-0.6	-9.0
O=C(Cc1ccc(Cl)cc1)Nc1ccc(Br)cc1	-26.0	43.9*	1.2	-0.4	-21.9

Screening results as filed in PubChem BioAssay.
